# Measured values reported in the supplement of paper PMC9254222.
# The full ranking holds about 1,100 compounds; the median of “Wnt reporter firefly/Renilla luciferase ratio relative to plate median” is about 1.1, and the highest 2% start at about 1.6. Shown is part of a subset that was picked to be rich in the highest values.
# Tested on: HEK293T (UBE3A T485A transfected, BAR Wnt reporter)
# Assay: Wnt reporter firefly/Renilla luciferase ratio relative to plate median (fold (linear ratio)); higher = more Wnt/beta-catenin reporter activation
# Conditions: 24 h
# In short: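 HEK293T cells were grown in DMEM with 10% FBS at 37°C and 5% CO2, at 4500 cells/well in white 384-well plates. They were transfected with a BAR firefly luciferase Wnt reporter, TK-Renilla and an expression plasmid using Fugene 6. Four hours later, robots dosed the chemicals at 0.01–100 uM for 24 h, followed by Dual-Glo luciferase readout. Wnt activity (firefly/Renilla ratio) and cell health (raw Renilla) were median-centred per plate, averaged over four biological replicates.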
SMILES,Wnt reporter firefly/Renilla luciferase ratio (concentration: 0.1 uM),Wnt reporter firefly/Renilla luciferase ratio (concentration: 1 uM),Wnt reporter firefly/Renilla luciferase ratio (concentration: 10 uM),Wnt reporter firefly/Renilla luciferase ratio (concentration: 100 uM),Wnt reporter firefly/Renilla luciferase ratio (concentration: 0.01 uM)
Oc1ccc(Cl)cc1Cc1ccccc1 [Clorophene],1.05,1.07,0.943,,0.901
COc1cc(OC)nc(NC(=O)[N-]S(=O)(=O)c2ncccc2OCC(F)(F)F)n1.[Na+] [Trifloxysulfuron-sodium],1.02,1.23,1.22,1.52,1.06
"Cc1cc(-c2ccc(N)c(C)c2)ccc1N [3,3'-Dimethylbenzidine]",1.15,0.925,0.831,0.556,
"Cc1ccc([N+](=O)[O-])cc1C [1,2-Dimethyl-4-nitrobenzene]",0.844,1.17,1.19,1.42,
CC(C)(C)OOC(=O)c1ccccc1 [tert-Butyl perbenzoate],1.06,0.994,1.24,0.688,
NC1=NC(O)C2C3OC4(O)OC(C(O)C2(N1)C4O)C3(O)CO (stereo unspecified) [Tetrodotoxin (TTX)],1.12,1.09,1.06,1.8,1.05
COc1cccc(NCC(F)Cn2c3ccc(Br)cc3c3cc(Br)ccc32)c1 (stereo unspecified),1.11,1.28,0.896,1.01,0.859
C=CCOC(=O)c1ccccc1C(=O)OCC=C [Diallyl phthalate],1.17,1.04,1.22,1.09,
CCOP(=S)(OCC)Oc1nc(Cl)c(Cl)cc1Cl [Chlorpyrifos],1.11,1.01,0.926,1.12,
CCCOC/C(=N\c1ccc(Cl)cc1C(F)(F)F)n1ccnc1 [Triflumizole],1.65,1.53,1.91,1.72,1.29
CNC(=O)N(C)c1nnc(C(C)(C)C)s1 [Tebuthiuron],1.39,1.32,1.67,1.5,1.35
ClC1=C(Cl)C2(Cl)C3C(Cl)C=CC3C1(Cl)C2(Cl)Cl (stereo unspecified) [Heptachlor],0.972,1.07,1.17,1.24,
CCNc1nc(Cl)nc(NCC)n1 [Simazine],1.19,1.01,1.06,1.52,1
CCOc1cc(Oc2ccc(C(F)(F)F)cc2Cl)ccc1[N+](=O)[O-] [Oxyfluorfen],1.05,0.917,1.07,0.292,1.01
COc1ccc(C)cc1N [2-Methoxy-5-methylaniline],1.14,1.31,1.26,1.29,
CC(C)(C)C(O)(CCc1ccc(Cl)cc1)Cn1cncn1 (stereo unspecified) [Tebuconazole],1.04,0.915,0.972,0.461,
O=C(Oc1ccc(Br)cc1)N1CCN2CCC1CC2,1.11,0.988,1.09,0.334,
CCCCCOC(=O)c1ccccc1C(=O)OCCCCC [Dipentyl phthalate],1.06,1.36,1.14,1.15,
COP(=S)(OC)SCn1nnc2ccccc2c1=O [Azinphos-methyl],0.911,0.978,0.89,0.837,1.01
"Nn1cnnc1 [4-Amino-1,2,4-triazole]",1.22,0.928,1.27,1.43,
O=[N+]([O-])c1c(Cl)c(Cl)c(Cl)c(Cl)c1Cl [Pentachloronitrobenzene],0.765,1,0.856,1.26,0.743
Clc1ccc(C(c2ccc(Cl)cc2)C(Cl)Cl)cc1,0.983,0.999,0.984,1.16,

SMILES,Wnt reporter firefly/Renilla luciferase ratio (concentration: 0.1 uM),Wnt reporter firefly/Renilla luciferase ratio (concentration: 1 uM),Wnt reporter firefly/Renilla luciferase ratio (concentration: 10 uM),Wnt reporter firefly/Renilla luciferase ratio (concentration: 100 uM),Wnt reporter firefly/Renilla luciferase ratio (concentration: 0.01 uM)
"Cc1cc(C)cc(C)c1 [1,3,5-Trimethylbenzene]",1.01,1.15,1.05,1.12,
COP(=S)(OC)Oc1ccc(SC)c(C)c1 [Fenthion],0.993,1.04,1.08,0.984,1.02
Cc1ccc([N+](=O)[O-])cc1 [4-Nitrotoluene],0.766,0.567,0.741,0.771,
CCOc1cccc([C@]2(N3CCN(c4ccccc4)CC3)CC[C@@H](C)CC2)c1.CS(=O)(=O)O,1.38,0.926,1.05,1.12,
CCCCC(CC)COC(=O)c1ccccc1C(=O)OCC(CC)CCCC (stereo not drawn) [Di(2-ethylhexyl) phthalate],0.902,1.01,1.09,0.42,0.948
ClC1=C(Cl)C2(Cl)C3C4OC4C(Cl)C3C1(Cl)C2(Cl)Cl (stereo unspecified) [Heptachlor epoxide],1.18,1.23,1.06,1.5,
Clc1cccc(C(Cl)(Cl)Cl)n1 [Nitrapyrin],1.01,0.881,1.03,1.23,1.08
"ClCC(Cl)CCl [1,2,3-Trichloropropane]",1.21,1.09,1.12,1.41,
CC(C)C1(C)N=C(c2ncccc2C(=O)O)NC1=O (stereo unspecified) [Imazapyr],1.29,1.04,1.09,1.24,1.14
"c1ccc(NNc2ccccc2)cc1 [1,2-Diphenylhydrazine]",1.25,1.04,1.19,1.27,
CCOP(=S)(OCC)SCSC(C)(C)C [Terbufos],1.28,1.01,1.16,1.27,
O=S(=O)([O-])C(F)(F)C(F)(F)C(F)(F)C(F)(F)F.[K+],1.15,1.04,1.23,1.73,
N#Cc1c(Cl)c(Cl)c(Cl)c(C#N)c1Cl [Chlorothalonil],0.784,1.16,0.725,,0.876
COC(=O)c1ccccc1C(=O)OC [Dimethyl phthalate],1.21,1.21,1.2,1.42,1.03
Nc1cc2c3c(c1)C(c1ccccc1)=N[C@@H](NC(=O)c1cccnc1)C(=O)N3CC2,1.19,0.977,1.24,0.802,
O=S(=O)([O-])C(F)(F)C(F)(F)C(F)(F)C(F)(F)C(F)(F)C(F)(F)C(F)(F)C(F)(F)F.[K+],1.12,1.24,1.39,0.833,
"Oc1ccc(Cl)cc1Cl [2,4-Dichlorophenol]",1.06,1.15,1.36,1.47,
CS/C(C)=N/OC(=O)N(C)SN(C)C(=O)O/N=C(\C)SC [Thiodicarb],1.86,1.6,1.15,,1.53
CCCCCCCCOC(=O)c1ccccc1C(=O)OCCCCCCCC [Dioctyl phthalate],1.21,1.11,1.04,1.25,
CC(C)N1C(=O)N(c2ccccc2)CSC1=NC(C)(C)C [Buprofezin],1.69,1.16,1.12,0.27,1.25
c1ccc2c(c1)oc1ccccc12 [Dibenzofuran],1.04,0.95,1.02,1.15,
C#CCOS(=O)OC1CCCCC1Oc1ccc(C(C)(C)C)cc1 (stereo not drawn) [Propargite],1.16,1.02,0.934,0.259,1.24

SMILES,Wnt reporter firefly/Renilla luciferase ratio (concentration: 0.1 uM),Wnt reporter firefly/Renilla luciferase ratio (concentration: 1 uM),Wnt reporter firefly/Renilla luciferase ratio (concentration: 10 uM),Wnt reporter firefly/Renilla luciferase ratio (concentration: 100 uM),Wnt reporter firefly/Renilla luciferase ratio (concentration: 0.01 uM)
CCN(CC)N=O [N-Nitrosodiethylamine],1.12,1.13,1.27,1.82,
CO/C=C(/C(=O)OC)c1ccccc1Oc1cc(Oc2ccccc2C#N)ncn1 [Azoxystrobin],1.25,1.04,0.786,0.984,1.4
C[n+]1ccc(-c2cc[n+](C)cc2)cc1 [Paraquat],1.36,1.06,1.01,1.77,1.31
CC(C)N(C(=O)COc1nnc(C(F)(F)F)s1)c1ccc(F)cc1 [Flufenacet],0.746,0.898,0.605,0.254,0.973
O=C(O)C1C(C(=O)O)C2(Cl)C(Cl)=C(Cl)C1(Cl)C2(Cl)Cl (stereo unspecified) [Chlorendic acid],0.978,1.1,0.935,1.03,
"N=C(Nc1ccccc1)Nc1ccccc1 [1,3-Diphenylguanidine]",1.06,1.28,0.977,1.02,
C1=Cc2cccc3cccc1c23 [Acenaphthylene],1.29,1.26,1.41,0.898,
CC1(C)C(C=C(Cl)Cl)C1C(=O)OCc1cccc(Oc2ccccc2)c1 (stereo unspecified) [Permethrin],0.873,1.11,1.19,0.865,0.82
CCCCC(C#N)(Cn1cncn1)c1ccc(Cl)cc1 (stereo unspecified) [Myclobutanil],1,0.933,1.09,0.269,0.908
CCNC(=O)NC(=O)/C(C#N)=N/OC [Cymoxanil],1.34,1.15,1.29,1.1,1.42
CON(C)C(=O)Nc1ccc(Cl)c(Cl)c1 [Linuron],0.829,1.11,1.17,0.524,1.1
N#CC(Br)Br [Dibromoacetonitrile],1.15,1.01,1.17,1.19,
CS(=O)(=O)c1ccc(C(=O)C2C(=O)CCCC2=O)c([N+](=O)[O-])c1 [Mesotrione],1.82,0.968,1.14,1.16,1.7
"Clc1ccccc1Cl [1,2-Dichlorobenzene]",0.904,1.01,0.88,1.62,
CCCC1COC(Cn2cncn2)(c2ccc(Cl)cc2Cl)O1 (stereo unspecified) [Propiconazole],1.03,1.17,0.78,,0.957
N#CC(CCc1ccc(Cl)cc1)(Cn1cncn1)c1ccccc1 (stereo unspecified) [Fenbuconazole],1.01,1.03,0.614,0.347,1.07
c1ccc(C2CO2)cc1 (stereo unspecified) [Styrene oxide],1.23,0.89,1.19,1.71,
CCCCOC(=O)c1ccccc1C(=O)OCCCC [Dibutyl phthalate],0.942,0.947,1.05,0.275,0.897
CCOP(=S)(OCC)SCn1c(=O)oc2cc(Cl)ccc21 [Phosalone],1.45,1.27,1.03,0.607,1.62
CCCCCCCCCCCCCN1CC(C)OC(C)C1 (stereo unspecified) [Tridemorph],1.09,1.23,1.04,1.05,
O=S(=O)([O-])C(F)(F)C(F)(F)C(F)(F)C(F)(F)C(F)(F)C(F)(F)F.[K+],1.21,0.967,1.07,1.21,
CCOCCOC(C)=O [2-Ethoxyethyl acetate],1.05,0.896,1.18,1.3,
